We go through 9 compounds from PubChem BioAssay (NCI).

Among the test systems are NCI-H23 lung; NCI-H226 lung; NCI-H322M lung; HOP-62 NSCLC; NCI-H522 lung; A549/ATCC NSCLC; 786-0 renal; COLO 205 colon; DU-145 prostate; K-562 leukemia; MALME-3M melanoma; MDA-MB-231 breast; RXF 393 renal; SF-268 CNS; SF-295 CNS; SF-539 CNS; UACC-257 melanoma; M14 melanoma; NCI-H460 lung; HOP-92 NSCLC.
What all share (assay): NCI-60 one-dose screen, 48 h (100 = growth as untreated, 0 = no growth, -100 = all killed)
Common to all, as to details: 10 µM unless noted

About 83,000 compounds went through this panel and 20% of them were active in at least one assay; those are over-represented in the sample as a whole.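 Assay: single dose, 48 h. Readout: percent growth (0 = no net growth; negative = cell death). Active: <10.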 A number with no mark means an inactive call. Activity calls are given as the source filed them. *1 amine or outer side, *2 acyl side, *3 side chain or, on linkers, in order; H or OH if unused. Where a SMILES comes first, the peptide text is derived from it. [ ]: non-standard residue; d: D form. The star is where a group is joined. X5 = CCC(=O)CC1CC(C)CC(C(=O)[*:2])N1[*:1]; X4 = CCCCCCCCC(C)C(=O)*; Aib = CC(C)(N)C(=O)O; X6 = CC(CN(C)CCO)N*

On to `S=C=Nc1ccc(N2CCOCC2)cc1`, for which the growth with NCI-H23 lung was 92.1%; in the test on NCI-H226 lung, 86%; with NCI-H322M lung it was 96.1%; in the test with HOP-62 NSCLC, 89.6%; in the test with NCI-H522 lung it was 74.4%; in the test with A549/ATCC NSCLC, 89.8%. The growth is 89.8% in the test with 786-0 renal; 97.4% in the test with COLO 205 colon; 108% in the test on DU-145 prostate; 89.6% in the test with K-562 leukemia; 82.3% in the test with MALME-3M melanoma; 97.3% in the test with MDA-MB-231 breast. Further, the growth in the test with RXF 393 renal was 72.2%; in the test on SF-268 CNS, 99.9%; with SF-295 CNS, 84.8%; in the test with SF-539 CNS, 89.5%; in the test on UACC-257 melanoma it was 88.7%; in the test on M14 melanoma, 93%.
`OC(c1cc(-c2ccc(Cl)cc2)nc2c(Cl)cccc12)C1CCCCN1` (configuration not stated): the growth was -9.58% (active) in the test with NCI-H23 lung; -44.1% (active) in the test with NCI-H226 lung; -54.8% (active) in the test with NCI-H322M lung; -87.4% (active) with NCI-H460 lung; -29.4% (active) in the test with HOP-92 NSCLC; -89.1% (active) in the test with NCI-H522 lung. Also, the growth with A549/ATCC NSCLC is -82.9% (active); in the test with 786-0 renal, -75% (active); in the test on COLO 205 colon, -91.1% (active); in the test with DU-145 prostate it was -96.3% (active); with K-562 leukemia, -30.9% (active); with MALME-3M melanoma, -50.2% (active). The growth was -71.1% (active) with MDA-MB-231 breast; -98.1% (active) with RXF 393 renal; -65.7% (active) with SF-268 CNS; -80.8% (active) in the test with SF-295 CNS; -72.4% (active) with SF-539 CNS; -77% (active) in the test with UACC-257 melanoma.
Consider `COc1cc(/C=C/C(=O)CC(=O)/C=C/c2ccc(O)c(OC)c2)ccc1O`, for which the growth in the test with NCI-H23 lung is 21.1%; with NCI-H226 lung it was 88.1%; in the test on NCI-H322M lung it was 78.3%; in the test on NCI-H460 lung, 47.4%; in the test on HOP-92 NSCLC, 71.9%; with NCI-H522 lung, -22.5% (active). Further, the growth was 63.8% in the test on A549/ATCC NSCLC; 16.7% with 786-0 renal; 86.3% in the test with COLO 205 colon; 40.6% in the test on DU-145 prostate; 12.5% in the test with K-562 leukemia; 60.3% with MALME-3M melanoma. In addition, the growth was 82.3% in the test on MDA-MB-231 breast; 20.3% in the test with RXF 393 renal; 44.9% with SF-268 CNS; 102% in the test with SF-295 CNS; 14.8% in the test on SF-539 CNS; 53.6% in the test on UACC-257 melanoma. The growth in the test with M14 melanoma was 7.15% (active).
`CCOc1ccc(Nc2nc3c(s2)C(=O)c2ccccc2C3=O)cc1`: the growth is 41.9% in the test with NCI-H23 lung; 87% in the test with NCI-H226 lung; 105% in the test on NCI-H322M lung; 113% in the test with HOP-62 NSCLC; 85.1% with HOP-92 NSCLC; 51.5% in the test with NCI-H522 lung. Further, the growth is 94% with A549/ATCC NSCLC; 108% with 786-0 renal; 100% in the test with COLO 205 colon; 37.2% with K-562 leukemia; 52.9% in the test on MALME-3M melanoma; 33.9% in the test on MDA-MB-231 breast. Besides, the growth in the test on RXF 393 renal was 105%; in the test on SF-268 CNS, 73%; in the test on SF-295 CNS it was 102%; with SF-539 CNS, 108%; with UACC-257 melanoma it was 94.7%; in the test with M14 melanoma, 85.9%.
For the compound `Nc1nc2ncc(CNc3ccc(C(=O)NC(CCC(=O)NC(CCC(=O)NC(CCC(=O)NC(CCC(=O)NC(CCC(=O)O)C(=O)O)C(=O)O)C(=O)O)C(=O)O)C(=O)O)cc3)nc2c(=O)[nH]1` (configuration not stated), the growth is 101% in the test with NCI-H23 lung; 113% in the test on NCI-H226 lung; 97.5% with NCI-H322M lung; 120% with NCI-H460 lung; 95.3% in the test on HOP-92 NSCLC; 96.9% in the test with NCI-H522 lung. The growth with A549/ATCC NSCLC is 104%; in the test with 786-0 renal it was 105%; with COLO 205 colon, 113%; in the test with DU-145 prostate it was 108%; with K-562 leukemia, 97.4%; in the test on MALME-3M melanoma, 90.3%. Further, the growth was 112% with RXF 393 renal; 105% with SF-268 CNS; 106% in the test on SF-295 CNS; 99.8% in the test with SF-539 CNS; 105% with UACC-257 melanoma; 107% in the test on M14 melanoma.
For the compound `CCCCCCCCCCCCN1C(C)=CS/C1=C\C=C\c1scc(C)[n+]1CCCCCCCCCCCC`, the growth in the test on NCI-H23 lung is 10.8%; in the test with NCI-H226 lung, 40.6%; with NCI-H322M lung, 96.8%; with HOP-62 NSCLC, 35.5%; in the test with HOP-92 NSCLC, 36.8%; in the test on NCI-H522 lung, 3.47% (active). Besides, the growth was 16.6% with A549/ATCC NSCLC; 37.3% in the test on 786-0 renal; 8.86% (active) in the test with COLO 205 colon; 43% with DU-145 prostate; 4.52% (active) in the test with K-562 leukemia; 29.9% with MALME-3M melanoma. Besides, the growth in the test with MDA-MB-231 breast was 20.2%; in the test with SF-268 CNS it was 40.3%; in the test with SF-295 CNS it was -21.5% (active); in the test with SF-539 CNS, 44.4%; in the test on UACC-257 melanoma, -14.2% (active); with M14 melanoma, 30.5%.
As for `CC1CC(C)(C)OB(OC(C)CC(C)(C)OB2OC(C)CC(C)(C)O2)O1` (configuration not stated), the growth with NCI-H23 lung was 93%; with NCI-H226 lung, 107%; in the test on NCI-H322M lung it was 102%; with NCI-H460 lung, 111%; in the test on HOP-92 NSCLC it was 101%; in the test with NCI-H522 lung it was 81.6%. Further, the growth is 93.8% in the test with A549/ATCC NSCLC; 98.4% with 786-0 renal; 93.8% with COLO 205 colon; 102% in the test on DU-145 prostate; 96.1% with K-562 leukemia; 111% in the test on MALME-3M melanoma. Moreover, the growth with RXF 393 renal is 116%; with SF-268 CNS, 102%; with SF-295 CNS, 105%; in the test on SF-539 CNS, 104%; in the test on UACC-257 melanoma, 94.8%; in the test on M14 melanoma, -55.3% (active).
Turning to `CCCCCCCCC(C)C(=O)N1CCCC1C(=O)N1C(CC(=O)CC)CC(C)CC1C(=O)NC(C)C(=O)NC(C)(C)C(=O)NC(C)(C)C(=O)NC(C(=O)NC(C)C(=O)NC(C)(C)C(=O)NC(C)(C)C(=O)NC(C)CN(C)CCO)C(C)CC` (configuration not stated) (X4-P[X5]A[Aib][Aib]IA[Aib][Aib]-X6; configuration not given here), the growth with NCI-H23 lung was 195%; with NCI-H226 lung, -50.7% (active); in the test with NCI-H322M lung, 21.2%; in the test on NCI-H460 lung, -83.7% (active); in the test with HOP-92 NSCLC it was -23.8% (active); in the test with NCI-H522 lung, -62.9% (active). For the same compound, the growth in the test on A549/ATCC NSCLC was -62% (active); in the test on 786-0 renal, -53.7% (active); in the test with COLO 205 colon, -75.9% (active); in the test with DU-145 prostate, -84.4% (active); in the test on K-562 leukemia, -52.1% (active); with MALME-3M melanoma it was 13.5%. The growth is -94.1% (active) in the test with MDA-MB-231 breast; -56.5% (active) in the test with RXF 393 renal; -15.4% (active) in the test with SF-268 CNS; -26.2% (active) in the test with SF-295 CNS; -77% (active) in the test on SF-539 CNS; -72.1% (active) with UACC-257 melanoma.
For the compound `Oc1ccc(Br)cc1Sc1cc(Br)ccc1O`, the growth in the test with NCI-H23 lung is 9.64% (active); in the test with NCI-H226 lung it was 98.2%; with NCI-H322M lung, 92%; in the test with HOP-92 NSCLC, 22.1%; with A549/ATCC NSCLC, 50.6%; in the test on 786-0 renal, 100%. Also, the growth with COLO 205 colon was 113%; in the test with DU-145 prostate, 76.4%; in the test on K-562 leukemia, 49.2%; with MALME-3M melanoma, 40.9%; in the test with MDA-MB-231 breast, 56.7%; with RXF 393 renal, 76.8%. Besides, the growth was 55.3% with SF-268 CNS; 98.9% with SF-295 CNS; 45.3% with SF-539 CNS; 52.1% in the test on UACC-257 melanoma; 39.9% in the test on M14 melanoma.
